The source of these data is PubChem BioAssay AID1578 (Sanford-Burnham Center for Chemical Genomics, 2009).

In all, about 290,000 compounds went through this assay and about 3,000 (1%) were called active. The full list was thinned out, with actives kept by preference. Values without a mark were called inactive. Cut-off read from the data, not from the text of the source: active = inhibition mostly above about 36% (no sharp cut-off); inactive = mostly below about 34%.

This assay is described as follows: inhibition of NOD1-driven NF-kB reporter – cell-based, luminescence, uHTS, primary screen (AID 1578).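 Note: HEK-293T reporter cells stimulated with the NOD1 agonist gamma-tri-DAP.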 The following applies: NOD1-driven NF-kB luciferase reporter cells, at 4 µM, stronger effect = higher value. On the technique in general: Reporter assays use an easily measured gene product as a stand-in for the process of interest.
The inhibition is the relative decrease from the control value, in per cent. On to `COc1cccc2cc(C(=O)C3=C(O)C(=O)N(CCN4CCOCC4)C3c3ccc(C(C)(C)C)cc3)oc12` (configuration not stated), for which the inhibition is -11.6%.

As for `COc1ccc2c(c1)C(C)=CC(C)(C)N2S(=O)(=O)c1ccc(NC(C)=O)cc1`, the inhibition was 31.4%.

Turning to `CN1CCN(c2nc(-c3ccccc3)cc(C(F)(F)F)n2)CC1`, the inhibition was -26.3%.

Turning to `CC/C(C)=N\N=C\c1c(O)n(CC)c2cc(C3=NNC(=O)CC3)ccc12`, the inhibition was -29.5%.

In the case of `CC(=O)Nc1ccc(NC(=O)C(C)Sc2nnc(-c3cccs3)o2)cc1` (configuration not stated), the inhibition was -14.2%.

With `CC(C)(C)OC(=O)Nc1ncnc2c1ncn2C1OC(CO)C2OC(C)(C)OC21` (configuration not stated), the inhibition is 1.4%.

In the case of `N#CCS(=O)(=O)c1ccccc1`, the inhibition was -5.7%.

Consider `CCc1ccc(/C=C/c2c[nH]c3ccccc23)[n+](CC)c1`, for which the inhibition is -7.1%.

Regarding `CCc1nc(SCc2ccccc2C#N)n[nH]1`, the inhibition was -30.4%.

Regarding `NC(=O)c1cc2ccccc2o/c1=N\NC(=O)c1ccc(F)cc1`, the inhibition is -3.2%.

Consider `COc1ccc2oc(C(=O)NCc3cc(OC)c(OC)cc3OC)c(C)c2c1`, for which the inhibition is 17.1%.

As to `CCOC(=O)c1cc2c(ccn2C)n1CC(=O)N1C(C)CCCC1C` (configuration not stated), the inhibition is 5.8%.

In the case of `CN1CCN(/N=C/c2ccc(N(C)c3ccccc3)cc2)CC1`, the inhibition is -6.9%.

In the case of `O=c1[nH]c([N+](=O)[O-])nn1C(c1ccccc1)c1ccccc1`, the inhibition is 6.5%.

For the compound `CCCCCCN1Cc2ccccc2C1`, the inhibition is 5.4%.

With `O=C(NC(=O)c1cccc(Cl)c1)OC[C@@H]1CCCN2CCCCC12` (some centres not stated), the inhibition is 14.2%.

For the compound `CCOC(=O)C1CCCN(C(=O)COc2ccccc2F)C1` (configuration not stated), the inhibition was -25.1%.

For the compound `O=C(Nc1ccc(F)cc1)Nc1nnc(-c2ccncc2)s1`, the inhibition is -10.7%.

Consider `C[C@]12C=CC(=O)C=C1CC[C@@H]1C2C(O)C[C@@]2(C)C1CC[C@]2(O)C(=O)COC(=O)CCC(=O)NC(CC(=O)O)C(=O)O` (some centres not stated), for which the inhibition is -8.1%.

Take `CC1CCCCN1C(=O)C(=O)c1cn(CC(=O)N2CCCCCC2)c2ccccc12` (configuration not stated): the inhibition is -20.8%.

In the case of `CCOC(=O)C1=C(C)NC(=O)NC1c1c(OC)ccc2ccccc12` (configuration not stated), the inhibition is -31.2%.

Turning to `COc1ccc2cnn(-c3ccc(OC(F)(F)F)cc3)c(=O)c2c1OC`, the inhibition was -0.3%.

For `COC(=O)c1ccc(Cl)c(NC(=O)c2cccc([N+](=O)[O-])c2C)c1`, the inhibition is -17.4%.

Regarding `COc1ccc(-c2noc(N3CCC(C(=O)NCCCN4CC(C)CC(C)C4)CC3)n2)cc1` (configuration not stated), the inhibition is -3.9%.

With `CC1(C)Cc2ccccc2-c2nc3n(c(=O)c21)CCS3`, the inhibition is -12.8%.

With `CSc1cccc(NC(=O)CCn2c(=O)c3cccn3c3cccnc32)c1`, the inhibition was -16.4%.

In the case of `Cc1cc[n+](CC(=O)c2cccc([N+](=O)[O-])c2)c2ccccc12`, the inhibition is -5.3%.

`OCCC1CN(Cc2cccc3nonc23)CCN1C1CCCCC1` (configuration not stated): the inhibition was -25.9%.

For `CCOC(=O)c1cnn(-c2nc3sc4c(c3c(=O)[nH]2)CCCC4)c1N`, the inhibition is 63.7% (active).

Regarding `COc1ccc(-c2nn(CC(=O)Nc3ccc(Cl)c(Cl)c3)c(=O)c3ccccc23)cc1`, the inhibition was 15.6%.

With `CSc1ccc(/C=N/Nc2ccc(Cl)c(C(=O)O)c2)cc1`, the inhibition is -22.8%.

In the case of `CCOC(=O)/C=C/C(=O)Nc1ccc(Oc2ccccc2)cc1`, the inhibition is 6.8%.

As to `CCOC(=O)N1CCN(C(=O)c2cccc(F)c2)CC1`, the inhibition was -43.9%.

As for `Cc1ccsc1/C=N/Nc1cccc(C(=O)O)c1`, the inhibition was 84% (active).

For `O=C(CNc1ccccc1)N/N=C/c1c(O)ccc2ccccc12`, the inhibition is -10.9%.

On to `COc1cc(-c2cc(-c3ccccc3)nc(SCC(=O)O)c2C#N)cc(OC)c1OC`, for which the inhibition was -3.4%.

As for `C/C(=N\NC(=O)c1c[nH]c2ccccc12)c1ccccn1`, the inhibition was -30.8%.

On to `O=c1cc(NS(=O)(=O)c2ccccc2)nc(SCc2ccc(Cl)cc2)[nH]1`, for which the inhibition was -1.1%.

For the compound `COC(=O)c1ccc(NC(=O)CNC(=O)C2CCCCC2)cc1`, the inhibition was -20.7%.

Consider `CCOC(=O)N1CCC(N(CCN(C)C)C(=S)Nc2cc(C)cc(C)c2)CC1`, for which the inhibition is -15.3%.

Turning to `COc1ccc(/C=C/c2cc(C(F)(F)F)[nH]c(=O)n2)cc1OC`, the inhibition was 44.3%.

Consider `CCN(CC)S(=O)(=O)c1cccc(NC(=O)COC(=O)CCC(=O)c2ccc(F)cc2)c1`, for which the inhibition is -40.1%.

`CCN=c1scc(-c2ccc3c(c2)NC(=O)CO3)n1N=C1CCCC1`: the inhibition is 51.7%.

With `O=C1/C(=C\c2ccc(O)cc2)SC(=S)N1Cc1ccccc1`, the inhibition was -9.6%.

For the compound `CCOC(=O)c1nn(-c2ccc3c(c2)CCN3C(C)=O)cc1O`, the inhibition is -27.8%.

Consider `CCN(C(=O)c1c(-c2ccccc2Cl)noc1C)C1CCCCC1`, for which the inhibition is -10.1%.

Regarding `CCCc1cc(-c2n[nH]c(=S)n2-c2cccc(C)c2)cs1`, the inhibition was -9.6%.

Take `Cc1oc(-c2cc(F)ccc2F)nc1CN1CCN(c2cnccn2)CC1`: the inhibition is -26%.

With `O=C(NC(=S)Nc1ccc2[nH]c(=O)[nH]c2c1)c1ccccc1Cl`, the inhibition is -31.2%.

With `CC1=CC(C)(C)N(C(=O)CN2C(=O)c3ccccc3C2=O)c2ccc(C)cc21`, the inhibition was 33.2% (active).

With `CCOC(=O)C(=Cc1cc(=O)c(OC)co1)C(=O)OCC`, the inhibition was -12.3%.

Turning to `CCCN1CN(Cc2ccccc2)CNC1=S`, the inhibition is -23.1%.

On to `O=S(=O)(c1ccc(Cl)c(Cl)c1)c1snnc1-c1ccccc1`, for which the inhibition was 77.3% (active).

For the compound `Cc1ccc(OCCCCNC2CCCC(C)C2C)c(C)c1` (configuration not stated), the inhibition was -22.2%.

With `COc1ccc2cc(C(N)=O)c(=Nc3ccccc3)oc2c1`, the inhibition is 34.9%.

Regarding `COc1ccc(NC(=O)c2cc([N+](=O)[O-])ccc2N2CCCCC2)cc1`, the inhibition was -27.2%.

On to `O=S(=O)(O)c1nc2ccccc2n1Cc1ccccc1`, for which the inhibition was 82.8% (active).

In the case of `Cc1ccc(NC(=O)CCN2CCN(C)CC2)cc1`, the inhibition was 24.4%.

In the case of `C=CCNC(=O)c1ccccc1NC(=O)COc1ccccc1`, the inhibition was 27.8%.

With `CCc1nc2sc3c(c2c(=O)n1CCO)CCC3`, the inhibition was -18.6%.

On to `Clc1ccc2nnnc(-c3ccccc3)c2c1`, for which the inhibition is 63.1% (active).

Turning to `O=C(NCC(=O)N(c1ccc(Cl)cc1)C(C(=O)NC1CCCC1)c1ccncc1)c1ccco1` (configuration not stated), the inhibition is -13.1%.

With `O=C1[C@H]2[C@@H](c3ccc(Cl)cc3)N3C(=O)N(c4cccc(Br)c4)C(=O)[C@@]3(Cc3ccc(Cl)cc3)[C@H]2C(=O)N1C1CCCCC1`, the inhibition is 45.6% (active).

On to `Cc1noc2ncnc(N3CCN(c4ccc(F)cc4)CC3)c12`, for which the inhibition was -41.6%.

As to `Nc1c(N2CCN(c3ccccc3)CC2)c2ccccc2oc1=O`, the inhibition is 60.8% (active).

Turning to `CCC(C)C(Nc1ncnc2scc(-c3ccccc3)c12)C(=O)O` (configuration not stated), the inhibition was -21%.

`Cc1cc(C(=O)CSc2nnc(NCc3ccccc3)s2)c(C)n1C`: the inhibition was -18.8%.

Take `CCn1c(-c2ccccc2)c(C(=O)CCl)c2ccccc21`: the inhibition was 79.5% (active).

As for `Cc1ccc(CN2C3=NCCCN3c3ccccc32)cc1`, the inhibition is -29.5%.

As to `CC1=CN2C(=N)/C(=C/c3ccc([N+](=O)[O-])o3)C(=O)N=C2S1`, the inhibition is 78.2% (active).

`CCOc1cccc2c1OC1(C)CC2NC(=O)N1c1cccc(C(=O)N2CCN(c3ccccn3)CC2)c1` (configuration not stated): the inhibition is 76.5% (active).

Turning to `CN(Cc1ccccc1)c1ncnc2ccc(Br)cc12`, the inhibition was 10.2%.

Consider `CSc1ccccc1-c1n[nH]c(=S)o1`, for which the inhibition is -15%.

Regarding `CCOC(=O)c1c(NC(=O)C(=O)N/N=C/c2ccc(OCC)cc2)sc2c1CCCCC2`, the inhibition was -14.4%.

As to `Cc1cc(Cl)n2c(nc3ccccc32)c1C#N`, the inhibition is -29.7%.

Turning to `CCOC(=O)/C(=C\c1ccccc1)C(=O)c1cc(C(C)=O)c(Nc2ccccc2)s1`, the inhibition is 57.5%.

Take `CC1=NCCN1S(=O)(=O)c1cc([N+](=O)[O-])ccc1Cl`: the inhibition was -40.2%.

In the case of `COC(=O)c1ccc(C(=O)OC)c(NC2=NS(=O)(=O)c3ccccc32)c1`, the inhibition is -20.3%.

As for `Cc1cc(C=C2C(=O)c3ccccc3C2=O)c(C)n1-c1ccccc1`, the inhibition was 32.4%.

With `O=C(c1cc2sccc2n1Cc1ccc(F)cc1)N1CCCc2ccccc21`, the inhibition is -9%.

As to `CCSC1=C(C#N)C(=O)n2c1cc1c2CCCC1`, the inhibition is 67% (active).

For the compound `Cc1nn2c3ccccc3n(Cc3ccccc3)c2nc1=O`, the inhibition was -20.5%.

Regarding `Oc1csc(Cc2nc(-c3ccc(-c4ccccc4)cc3)cs2)n1`, the inhibition was 31.2%.

In the case of `O=S(=O)(C/C(=C/CO)S(=O)(=O)c1ccccc1)c1ccccc1`, the inhibition was 100% (active).

For the compound `O=C(COC(=O)COc1ccccc1[N+](=O)[O-])Nc1ccccc1Br`, the inhibition is 9.3%.

With `CS(=O)(=O)c1ccc(Cl)c(NC(=O)CCc2ccccc2)c1`, the inhibition was -34.6%.

On to `O=C1c2ccccc2C(=O)C12OC2c1ccc(Cl)cc1Cl` (configuration not stated), for which the inhibition is 36.6%.

As for `CC(CC(=O)c1cccs1)CC(=O)c1cccs1`, the inhibition was -14.5%.

Take `COc1cc(/C=N/O)cc(Br)c1OC`: the inhibition was 6.6%.

With `N#CC(Cc1cccc(CC(C#N)(c2ccccc2)c2ccccc2)c1)(c1ccccc1)c1ccccc1`, the inhibition was 4.8%.

For `Nc1ccc(-c2nc3cc([N+](=O)[O-])ccc3o2)cc1`, the inhibition is -15.4%.

`CC(=O)Nc1ccc(NC(=O)CSc2nc3nc(-c4cccs4)cc(C(F)(F)F)c3c(=O)[nH]2)cc1`: the inhibition was -6.3%.

Consider `C/C(=N\NC(=O)C1CC1)c1cccs1`, for which the inhibition was -17.5%.

As to `O=C(O)c1ccc(NS(=O)(=O)c2cccc(S(=O)(=O)c3ccc(Cl)c(Cl)c3)c2)cc1`, the inhibition is -30.6%.

As for `O=[N+]([O-])c1cccnc1N/N=C/c1ccccc1O`, the inhibition is -18.6%.

For the compound `O=C(NCc1cccnc1)c1ccc(-c2cccc(Cl)c2Cl)o1`, the inhibition is 40.8% (active).

In the case of `Cc1ccc(N/N=C(/Sc2nnnn2-c2ccccc2)C(=O)c2ccccc2)cc1`, the inhibition was -42.4%.
